Results published in PubChem BioAssay AID720513 (Broad Institute, 2013).
The whole screen tested about 2,100 compounds, of which about 480 (23%) were called active. Another 5% or so got no clear call; they are omitted. The list is a sample of the results. Measured potencies and affinities stand elsewhere. Unmarked numbers belong to inactive results.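 How the source made its calls: active means fitted curve reaches 40% activation at or below the top valid concentration, in every replicate test; inconclusive means replicate tests disagree on the call; inactive means the rest, including activity in the opposite direction.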

assay: activators raising PGC1a acetylation in cells, dose response, cell-based, cherry-picked samples, set 6 (AID 720513); details: U2OS PGC1a acetylation AlphaLISA, overnight, 0 = neutral, -100 = inhibitor control; series mostly up to 19.5 µM; activation (acetylation increase): at the top concentration;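 further: cells made to overexpress flag tagged PGC1a plus GCN5 acetyltransferase by viral infection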

Row | SMILES | activation (acetylation increase)
1 | CCN(CC)C(=O)[C@H]1CC(CC(=O)NCc2cccc(C(F)(F)F)c2)C(=O)N2CCc3c([nH]c4ccccc34)[C@]12C (some centres undefined) | -31.4%
2 | CC(=O)Nc1ccc(S(=O)(=O)N2CCN(c3ccccn3)CC2)cc1 | -5.59%
3 | O=C(CCNC(=O)C1CCN(S(=O)(=O)c2ccc(F)cc2)CC1)NCc1ccccc1Cl | -1.53%
4 | N#Cc1cc2c(=O)n3ccccc3nc2n(Cc2cccnc2)c1=O | 5.98%
5 | O=C1C2C3CCC(C3)C2C(=O)N1CNc1ccc(F)cc1 (centres undefined) | -2.1%
6 | O=c1cc(CSc2ccccn2)[nH]c(=O)[nH]1 | -18.7%
7 | Cc1nc2[nH]c(=O)c3c(n2n1)NC1=C(C(=O)CC(C)(C)C1)C3c1ccccc1 (centres undefined) | 14.3% [at 10 µM]
8 | O=[N+]([O-])c1ccc(Oc2cccc(F)c2)c2ccncc12 | -24.5%
9 | Cc1cccc(S(=O)(=O)N(C)C[C@@H]2OCc3cn(nn3)CCCC(=O)N([C@@H](C)CO)C[C@H]2C)c1 | -2.84%
10 | O=C(OCn1ncc(Cl)c(Cl)c1=O)c1ccc(C(F)(F)F)cc1 | -30.8%
11 | O=C(NC1CCCN(Cc2ccc(Cl)cc2)C1)c1ccccc1C(F)(F)F (centres undefined) | 19.9%
12 | CCc1nc(N)nc(N)c1-c1ccc(Cl)cc1 | -18.4%
13 | CCOC(=O)C1CCN(C2=NC(=O)/C(=C/c3ccc(O)cc3)S2)CC1 | -3.08%
14 | Cc1cccc2cc(CN(Cc3nnnn3Cc3ccco3)C3CCCC3)c3nnnn3c12 | 6.98%
15 | COc1cccc2c1C(CO)N1C(C#N)C3CC(C(=O)O)C(C1C2)N3C (centres undefined) | -55.3%
16 | Cc1cccc(-n2c(CNC(=O)c3cccc([N+](=O)[O-])c3C)n[nH]c2=S)c1 | 15.6%
17 | COc1cccc(N(CC(=O)N2CCN(Cc3ccccc3)CC2)S(C)(=O)=O)c1 | 23.1%
18 | CCC(C)(C)n1nnnc1C(c1cccnc1)N1CCCC(C)C1 (centres undefined) | 3.35%
19 | C[C@H](CO)N1C[C@H](C)[C@@H](CN(C)C(=O)C2CCCCC2)Oc2cc(C#Cc3ccncc3)ccc2S1(=O)=O | -89.9%
20 | O=C(CNC(=O)c1sc2ccccc2c1Cl)NCc1ccccc1 | 8.91%
21 | Cc1cccc(N(CC(=O)NC(C)(C)C)C(=O)CNC(=O)c2cccs2)c1 | 17%
22 | O=C(Nc1ccc2c(c1)C(=O)N(c1ccccc1)C2=O)c1cccs1 | -23.8%
23 | COc1ccc(NC(=O)/C(Cl)=C(/Cl)S(=O)Cc2ccccc2)cn1 (centres undefined) | -114%
24 | CN(C)C(=O)C[C@@H]1C=C[C@@H](NS(=O)(=O)c2ccccc2)[C@@H](CO)O1 | -4.45%
25 | CO[C@@H]1CN(C)C(=O)c2ccc(NC(=O)Nc3c(C)noc3C)cc2OC[C@H](C)N(CC2CC2)C[C@@H]1C | -2.51%
26 | CCS(=O)(=O)c1ccc(O)c(NC(=O)COc2ccc(Br)cc2)c1 | 5.32%
27 | O=C(CSc1nnnn1-c1ccc(F)cc1)NNC(=O)c1ccco1 | -9.31%
28 | CC(=O)Nc1ccc(NC(=O)c2cc(=O)c3ccccc3o2)cc1 | -0.676%
29 | Cc1cc(=O)[nH]c2c1c(C)nn2C1CCCC1 | -7.95%
